Data on 20 molecules can be found in PubChem BioAssay (Tox21).

Experiment [1] can be described thus: qHTS assay to identify small molecule agonists of the estrogen related receptor signaling pathway with the pleiotropic PPARgamma coactivator (PGC) (AID 1224823). In short, it runs like this: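 PGC/ERR reporter cells seeded 6 h, then exposed to compounds (23 nL in DMSO) for 18 h at 37 C. One-Glo luciferase luminescence read after 30 min at room temperature.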

Experiment [2] deals with Luciferin 4-monooxygenase (Photinus pyralis) (UniProt P08659). The experiment can be described thus: qHTS assay to identify small molecule inhibitors of firefly luciferase (AID 1224835). Further: nearly all actives have a fitted effect of over 25% in size. Further: potency means the concentration at half of the fitted maximal effect. The method, boiled down:
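Quantitative HTS format; KM concentrations of both substrates. Purified P. pyralis FLuc activity quantified from luminescence images.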

The nature of experiment [3]: qHTS assay to identify small molecule agonists of the constitutive androstane receptor (CAR) signaling pathway - cell viability counter screen (AID 1224836). Further: series mostly up to about 92 µM; nearly all actives have a fitted effect of over 45% in size. The method, boiled down: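 Using CellTiter-Fluor, viability of HepG2 cells harbouring hCAR and CYP2B6-2.2kb was measured following 23 h incubation with a 15-concentration compound series plus PK11195 (0.75 uM final).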

Experiment [4] in a line: qHTS assay to identify small molecule antagonists of the constitutive androstane receptor (CAR) signaling pathway - cell viability counter screen (AID 1224837). Further: series mostly up to about 92 µM; nearly all actives have a fitted effect of over 45% in size. In short, it runs like this: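 HepG2 cells stably expressing hCAR and a CYP2B6-2.2kb reporter were plated and pre-incubated 4 hr at 37 C/5% CO2, then given compounds at 15 concentrations plus 50 nM CITCO (final). After 23 hr, viability was read by CellTiter-Fluor fluorescence.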

For experiment [5], the target named is Nuclear receptor subfamily 1 group I member 3 (Homo sapiens) (UniProt Q14994). The experiment can be described thus: qHTS assay to identify small molecule antagonists of the constitutive androstane receptor (CAR) signaling pathway (AID 1224838). Further: nearly all actives have a fitted effect of over 40% in size. The method, boiled down: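 HepG2 cells stably co-transfected with hCAR and a CYP2B6-2.2kb luciferase reporter were seeded 4 h before compound addition at 15 concentrations. Cells were stimulated with 50 nM CITCO (final) for 24 h at 37 C; luciferase luminescence was then read.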

Experiment [6] has the same target. The experiment can be described thus: qHTS assay to identify small molecule agonists of the constitutive androstane receptor (CAR) signaling pathway (AID 1224839). Further: nearly all actives have a fitted effect of over 15% in size. Further: potency means the concentration at half of the fitted maximal effect. The method, boiled down:
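Double-stable HepG2 cells (hCAR, CYP2B6-2.2kb) seeded 4 h before compound addition. Exposure 24 h with 0.75 uM PK11195 final. Luciferase detected by ONE-Glo.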

A short description of experiment [7]: qHTS assay to identify small molecule antagonists of the estrogen related receptor signaling pathway with the pleiotropic PPARgamma coactivator (PGC) from Tox21 10K library - cell viability counter screen (AID 1224840; active means well fitted cell-killing curve with a large enough effect in the repeat runs, not every such curve was filed as active; further: nearly all actives have a fitted effect of over 40% in size). In short, it runs like this: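 PGC/ERR cells were seeded at 2,000 cells/well and left 6 hours at 37 C/5% CO2 before pin-tool addition of compounds in DMSO. After 17.5 hours at 37 C, CellTiter-Fluor was added and fluorescence read 30 minutes later.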

Experiment [8] can be described thus: qHTS assay to identify small molecule antagonists of the estrogen related receptor signaling pathway with the pleiotropic PPARgamma coactivator (PGC) from Tox21 10K library (AID 1224841; call rule not given here; further: actives are mostly falling curves and most rising ones were filed inactive; nearly all actives have a fitted effect of over 50% in size; further: potency means the concentration at half of the fitted maximal effect). The method, boiled down: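 PGC/ERR reporter cells were seeded at 2,000 cells/well and held 6 hours at 37 C/5% CO2 before pin-tool addition of compounds in DMSO. After 18 hours at 37 C, One-Glo was added and luminescence read after 30 minutes at room temperature.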

The nature of experiment [9]: qHTS assay to identify small molecule agonists of the estrogen related receptor signaling pathway with the pleiotropic PPARgamma coactivator (PGC) from Tox21 10K library (AID 1224842). Further: nearly all actives have a fitted effect of over 15% in size. The method, boiled down:
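PGC/ERR reporter cells (NTP line) were seeded 2,000 per well, rested 6 h at 37 C/5% CO2, then pin-dosed with compounds in DMSO for 18 h at 37 C; luciferase read by One-Glo luminescence after 30 min at room temperature.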

A short description of experiment [10]: qHTS assay to identify small molecule antagonists of the estrogen related receptor (ERR) signaling pathway from Tox21 library - cell viability counter screen (AID 1224834). Further: nearly all actives have a fitted effect of over 30% in size. Further: potency means the concentration at half of the fitted maximal effect. In short, it runs like this:
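ERR reporter cells were plated 6 h before compound addition, then exposed to test compounds in DMSO for 17.5 h at 37 C. Viability was read as CellTiter-Fluor fluorescence after a 30-minute incubation at 37 C.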

Values joined by “and” are separate entries in the source; they are usually repeats but may differ in a detail not shown here. Equal values may be shown once. Results filed as inconclusive are left out. The source holds several records for some structures; these can differ, active in one and inactive in another. Active and inactive are the calls of the source. Unless noted, the call rests on the fitted dose curve; in most records, active means well fitted curve in the direction sought with a large enough effect in the repeat runs; inconclusive means weak or mixed curves; inactive means no such curve, though single readings can be large; an effect the other way counts as inactive or inconclusive.

Luciferin 4-monooxygenase (Photinus pyralis), sequence (P08659 whole entry, looked up): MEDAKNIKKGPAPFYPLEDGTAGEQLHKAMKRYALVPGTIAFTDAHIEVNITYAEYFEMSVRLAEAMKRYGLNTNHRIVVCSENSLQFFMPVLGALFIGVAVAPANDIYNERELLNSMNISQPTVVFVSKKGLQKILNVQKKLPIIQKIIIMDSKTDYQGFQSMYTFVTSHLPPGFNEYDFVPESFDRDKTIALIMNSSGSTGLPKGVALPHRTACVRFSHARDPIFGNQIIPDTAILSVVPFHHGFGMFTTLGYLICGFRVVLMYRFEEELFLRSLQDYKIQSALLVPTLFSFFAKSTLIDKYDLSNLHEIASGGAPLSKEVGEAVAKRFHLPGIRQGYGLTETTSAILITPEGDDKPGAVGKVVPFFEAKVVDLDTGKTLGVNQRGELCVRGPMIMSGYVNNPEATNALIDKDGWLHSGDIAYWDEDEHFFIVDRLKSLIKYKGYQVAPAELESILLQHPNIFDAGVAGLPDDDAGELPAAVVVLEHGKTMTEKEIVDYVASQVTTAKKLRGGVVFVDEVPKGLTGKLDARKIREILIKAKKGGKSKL
Nuclear receptor subfamily 1 group I member 3 (Homo sapiens), sequence (Q14994 whole entry, looked up): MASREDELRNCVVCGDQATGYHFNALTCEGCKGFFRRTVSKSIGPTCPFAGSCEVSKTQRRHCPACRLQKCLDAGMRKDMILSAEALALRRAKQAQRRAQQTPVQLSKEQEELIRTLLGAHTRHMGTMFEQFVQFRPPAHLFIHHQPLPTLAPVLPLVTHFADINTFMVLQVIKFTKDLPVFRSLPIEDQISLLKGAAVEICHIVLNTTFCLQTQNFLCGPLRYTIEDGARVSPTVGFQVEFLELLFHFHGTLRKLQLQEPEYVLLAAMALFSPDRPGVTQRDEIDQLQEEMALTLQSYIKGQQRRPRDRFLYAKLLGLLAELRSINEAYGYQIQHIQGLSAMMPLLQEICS

For `C[C@]12CC[C@@H]3c4ccc(O)cc4C[C@@H](CCCCCCCCCS(=O)CCCC(F)(F)C(F)(F)F)[C@H]3[C@@H]1CC[C@@H]2O` (stereo not given in full), the molecule was classed as inactive in [1]. Further, the Potency result in [2], in experiment [3], in experiment [4], in experiment [5], in [6] and in [7] was “inactive” in each case. In addition, the Potency result in experiment [9] was “inactive”. The Potency in [8] is 19.3 µM (active) and 6.39 µM (active).
As to `N[C@@H](Cc1c[nH]c2ccc(O)cc12)C(=O)O`, the Potency result in [10], in experiment [3], in experiment [4], in experiment [5], in experiment [6] and in experiment [7] was “inactive” each time. Also, in [2], the Potency was 34.6 µM (active) and inactive.
For the molecule `CN(C)C=O`, the Potency entry in experiment [10], in experiment [2], in experiment [3], in experiment [4], in experiment [5] and in [6] was “inactive” each time. Besides, the Potency entry in experiment [7], in experiment [8] and in experiment [9] was “inactive” throughout.
Consider `NC(=O)N1c2ccccc2C=Cc2ccccc21`, for which the Potency result in [10], in experiment [2], in experiment [3], in experiment [4], in experiment [5] and in [6] was “inactive” each time. In addition, in experiment [7], the Potency result is “inactive”.
As to `COCCOCCOC`, the Potency entry in [10], in experiment [2], in experiment [3], in [4], in [5] and in experiment [6] was “inactive” in each case. The Potency result in experiment [7] was “inactive”.
Regarding `O=C(O)CN(CC(=O)O)CC(=O)O`, the Potency result in [10], in experiment [2], in experiment [3], in [4], in experiment [5] and in experiment [6] was “inactive” each time. Also, the Potency result in experiment [7], in experiment [8] and in [9] was “inactive” each time.
In the case of `COc1ccccc1NC(=O)CC(C)=O`, the Potency entry in [10], in [2], in [3], in [4], in [5] and in [6] was “inactive” throughout. The Potency entry in [7] was “inactive”.
Take `O=C1OC(c2ccc(O)cc2)(c2ccc(O)cc2)c2ccccc21`: the Potency entry in [10], in experiment [2], in experiment [3], in experiment [4], in experiment [5] and in experiment [7] was “inactive” each time. Besides, in experiment [6], the Potency is 60.7 µM (active) and 8.63 µM (active) and 4.73 µM (active).
As to `Cc1cccc(Nc2cc(Cl)nc(SCC(=O)O)n2)c1C`, the Potency entry in experiment [10], in [2], in [3], in experiment [4], in [5] and in experiment [6] was “inactive” each time. Moreover, the Potency entry in [7] was “inactive”.
Regarding `CCN(CC)CCOC(=O)c1ccc(N)cc1`, the outcome in experiment [1] was inactive. Further, the Potency entry in experiment [2], in experiment [3], in [4], in experiment [5], in experiment [6] and in experiment [7] was “inactive” each time. The Potency result in [8] and in [9] was “inactive” each time.
In the case of `CC(C)CC(C)CC(O)CC(C)C` (stereo not given), the Potency entry in experiment [10], in [2], in experiment [3], in experiment [4], in experiment [5] and in [6] was “inactive” throughout. Also, the Potency result in experiment [7], in [8] and in [9] was “inactive” throughout.
As for `COc1cc(O)c(C(=O)c2ccccc2)cc1S(=O)(=O)O`, the Potency entry in [10], in experiment [2], in experiment [3], in [4], in experiment [5] and in experiment [6] was “inactive” each time. Moreover, the Potency entry in experiment [7] was “inactive”.
For the molecule `C#C[C@]1(O)CC[C@H]2[C@@H]3CCc4cc(O)ccc4[C@H]3CC[C@@]21C`, in experiment [10], the Potency was 27.1 µM (active) and 19.3 µM (active) and 8.41 µM (active). Further, the Potency entry in [2], in experiment [3] and in [4] was “inactive” throughout.
On to `C/C=C/c1ccc(O)c(OC)c1`, for which the Potency result in [10], in [2], in experiment [3], in [4], in [5] and in experiment [6] was “inactive” throughout. Moreover, the Potency entry in experiment [7] is “inactive”.
With `CCOCCO`, the Potency entry in experiment [10], in experiment [2], in experiment [3], in experiment [4], in [5] and in experiment [6] was “inactive” each time. Moreover, the Potency result in experiment [7] is “inactive”.
Take `CC(C)Cc1ccc(C(C)C(=O)O)cc1` (stereo not given): in experiment [1], the outcome was inactive. Besides, the Potency result in experiment [3], in experiment [4], in [5], in experiment [6], in [7] and in experiment [8] was “inactive” each time. Also, the Potency entry in [9] is “inactive”.
For `CCCCNC(=O)NS(=O)(=O)c1ccc(N)cc1`, the Potency result in experiment [10], in [2], in [3], in experiment [4], in experiment [5] and in experiment [6] was “inactive” each time. In addition, the Potency result in experiment [7], in experiment [8] and in experiment [9] was “inactive” in each case.
Turning to `CCN1CCCC1=O`, the Potency entry in experiment [10], in [2], in [3], in experiment [4], in experiment [5] and in [6] was “inactive” throughout. Further, the Potency result in [7] was “inactive”.
On to `Cc1c(N(C)C)c(=O)n(-c2ccccc2)n1C`, for which the Potency result in experiment [10], in experiment [2], in [3], in [4], in [5] and in [6] was “inactive” each time. In addition, the Potency result in experiment [7] is “inactive”.
Consider `NC(=O)OCC(COC(N)=O)c1ccccc1`, for which the Potency entry in experiment [10], in experiment [2], in [3], in experiment [4], in experiment [5] and in experiment [6] was “inactive” throughout. In experiment [7], the Potency result was “inactive”.
